According to PubChem BioAssay (NCATS):
Inconclusive results are not listed. Where a call stands in place of a potency, no number is given. Calls of active or inactive are those of the source. Calls come from the whole dose curve.

Experiment: Cytotoxicity counterscreen for inhibitors of SARS-CoV-2 cell entry (AID 1645845); note: nearly all actives have a fitted effect of over 50% in size
Settings: cell viability (SARS-CoV-2 entry assay cells); series mostly up to 57.1 µM
Method in brief: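 48 h compound treatment (after 1 h preincubation), HEK293-ACE2 cells, 37 C/5% CO2; ATP luminescence endpoint; normalized to cell wells and media blanks.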

SMILES | Potency
O=C(Oc1ccccc1C(=O)O)c1ccccc1O | inactive
CC12CCC(CC1)C(C)(C)O2 | inactive
CC1CC(OC(=O)c2ccccc2O)CC(C)(C)C1 (centres undefined) | inactive
CCOCCn1c(C2CCN(CCc3ccc(C(C)(C)C(=O)O)cc3)CC2)nc2ccccc21 | inactive
NC(=O)c1cc[n+](CC2=C(C(=O)[O-])N3C(=O)[C@@H](NC(=O)Cc4cccs4)[C@H]3SC2)cc1 | inactive
CC(=O)c1ccc(S(=O)(=O)NC(=O)NC2CCCCC2)cc1 | inactive
Nc1ncn([C@H]2C[C@H](O)[C@@H](CO)O2)c(=O)n1 | inactive
C[N+](C)(CCOc1ccccc1)Cc1cccs1 | inactive
CC[N+](C)(CC)CCOC(=O)C1c2ccccc2Oc2ccccc21 | inactive
CC(=O)Nc1ccc(OC(=O)c2ccccc2OC(C)=O)cc1 | inactive
CN(C)CCOc1ccc(/C(=C(/CCCl)c2ccccc2)c2ccccc2)cc1 | inactive
CNCCC=C1c2ccccc2CCc2ccccc21 | inactive
CN1C(=O)OC(C)(C)C1=O | inactive
CC1CCN(CCCC(=O)c2ccc(F)cc2)CC1 | inactive
NS(=O)(=O)c1cc2c(cc1Cl)NC(CC1CCCC1)NS2(=O)=O (centres undefined) | inactive
O=P(O)(O)C(O)(Cn1ccnc1)P(=O)(O)O | inactive
COc1cccc(OC)c1C(=O)N[C@@H]1C(=O)N2[C@@H]1SC(C)(C)[C@@H]2C(=O)O | inactive
CS(=O)(=O)c1ccc([C@@H](O)[C@@H](CO)NC(=O)C(Cl)Cl)cc1 | inactive
CC(=O)OCC(=O)[C@@]1(OC(C)=O)[C@@H](C)C[C@H]2[C@@H]3C[C@H](F)C4=CC(=O)C=C[C@]4(C)[C@@]3(F)[C@@H](O)C[C@@]21C | inactive
